# In PubChem BioAssay (Tox21):
# Where “and” joins values, the source holds several entries; their conditions need not be identical. Equal entries are not always repeated. Inconclusive results are not listed. Where a call stands in place of a potency, no number is given. Some structures have more than one record in an assay (separate samples or runs), and their calls can disagree. Calls of active or inactive are those of the source. Unless noted, calls follow the shape of the dose curve; as a rule, active = well fitted curve in the direction sought with a large enough effect in the repeat runs; inconclusive = weak or mixed curves; inactive = no such curve, though single readings can be large; an effect the other way counts as inactive or inconclusive.
# Legend:
# [1] = qHTS assay to identify small molecule agonists of the estrogen receptor alpha (ER-alpha) signaling pathway in the presence of an antagonist - cell viability counter screen (AID 1259386);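 also: cells exposed to compounds for 22 h at 37 °C before the viability read; nearly all actives have a fitted effect of over 30% in size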; also: potency is read from the fitted curve at half-maximal effect
# Method in brief: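 Viability counter screen using VM7Luc4E2 (full-length ER-alpha, four ERE-luciferase). The cells were treated with compounds alongside ICI-182,780 10.0nM for 22hr, and live-cell protease fluorescence was quantified with CellTiter-Fluor.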
# [2] = qHTS assay to identify small molecule antagonists of the progesterone receptor (PR) signaling pathway - cell viability counter screen (AID 1346798); also: nearly all actives have a fitted effect of over 50% in size; also: potency is read from the fitted curve at half-maximal effect
# Method in brief: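 Viability was determined by ATP-based luminescence (CellTiter-Glo) in PR-UAS-bla HEK293T cells cultured in 2% charcoal-stripped serum and incubated 16 hr with compounds under R5020 stimulation.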
# [3] = qHTS assay to identify small molecule agonists of the progesterone receptor (PR) signaling pathway - cell viability counter screen (AID 1346799; calls by dose curve; also: nearly all actives have a fitted effect of over 45% in size)
# Method in brief: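 Viability was scored by ATP luminescence (CellTiter-Glo, 30 min, room temperature) in the same wells used for the reporter readout, after 16 hr compound exposure of PR-UAS-bla HEK293T cells.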
# [4] = qHTS assay to identify small molecule antagonists of the TGF-beta/Smad signaling pathway - cell viability counter screen (AID 1346824); also: nearly all actives have a fitted effect of over 50% in size; also: potency is read from the fitted curve at half-maximal effect
# Method in brief: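 Cytotoxicity counter-screen run in the same wells as the beta-lactamase Smad reporter read: CellTiter-Glo luminescence after 30 min at room temperature. HEK 293T SBE-bla cells had 5 hr compound exposure at 37 C with TGF-beta1 (0.25 ng/mL stock).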
# [5] = qHTS assay to identify small molecule agonists of the TGF-beta/Smad signaling pathway - cell viability counter screen (AID 1346829); also: nearly all actives have a fitted effect of over 45% in size; also: potency is read from the fitted curve at half-maximal effect
# Method in brief: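 HEK 293T SBE-bla line, 5 hr compound exposure at 37 C, multiplexed CellTiter-Glo viability read by luminescence.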
# [6] = qHTS assay to identify small molecule agonists of the TGF-beta/Smad signaling pathway (AID 1346859; active = well fitted activation curve with a large enough effect in the signal ratio in the repeat runs, not every such curve was filed as active; the % refers to the signal ratio; also: series mostly up to about 77 µM)
# Method in brief: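 Dual-wavelength fluorescence (460/530 nm emission) quantified beta-lactamase expression under the Smad binding element in HEK 293T cells following 5 hr compound treatment at 37 C.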
# [7] = target: Thyrotropin-releasing hormone receptor (Homo sapiens) (UniProt P34981); assay: qHTS assay to identify small molecule antagonists of the thyrotropin-releasing hormone receptor (TRHR) signaling pathway (AID 1346877; active = well fitted inhibition curve with a large enough effect in the repeat runs, not every such curve was filed as active; also: series mostly up to about 51 µM)
# Sequence of Thyrotropin-releasing hormone receptor (Homo sapiens) (P34981 whole entry, looked up): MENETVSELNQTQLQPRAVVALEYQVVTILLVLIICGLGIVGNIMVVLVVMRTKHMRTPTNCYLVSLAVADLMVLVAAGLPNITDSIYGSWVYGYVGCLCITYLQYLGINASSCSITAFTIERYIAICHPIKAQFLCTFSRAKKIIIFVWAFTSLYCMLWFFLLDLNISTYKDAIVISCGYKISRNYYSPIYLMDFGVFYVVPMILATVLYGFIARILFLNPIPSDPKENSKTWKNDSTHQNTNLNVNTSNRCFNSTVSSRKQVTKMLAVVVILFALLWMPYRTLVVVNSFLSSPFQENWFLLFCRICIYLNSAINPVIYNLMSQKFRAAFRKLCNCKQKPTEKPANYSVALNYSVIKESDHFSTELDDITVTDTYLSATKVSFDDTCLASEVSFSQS
# Method in brief: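 Following an 18 h incubation at 37 °C and a 2 h calcium dye load, TRHR-HEK293 cells were exposed to compound (5 min, room temperature) and challenged with TRH, 1 nM final.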
# [8] = target: Thyrotropin-releasing hormone receptor (Homo sapiens) (UniProt P34981); assay: qHTS assay to identify small molecule agonists of the thyrotropin-releasing hormone receptor (TRHR) signaling pathway (AID 1346891; calls by dose curve;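 also: HEK293 cells expressing TRHR with calcium dye readout; series mostly up to about 58 µM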)
# Method in brief: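 Kinetic fluorescence (3 min, 1 s intervals) reported intracellular calcium after compound transfer onto TRHR-Hek293 cells pre-loaded with dye for 2 h at 37 °C.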
# [9] = target: Progesterone receptor (Homo sapiens) (UniProt P06401); assay: qHTS assay to identify small molecule antagonists of the progesterone receptor (PR) signaling pathway (AID 1346795; active = well fitted inhibition curve with a large enough effect in the signal ratio in the repeat runs, not every such curve was filed as active; the % refers to the signal ratio; also: potency is read from the fitted curve at half-maximal effect)
# Sequence of Progesterone receptor (Homo sapiens) (P06401 whole entry, looked up): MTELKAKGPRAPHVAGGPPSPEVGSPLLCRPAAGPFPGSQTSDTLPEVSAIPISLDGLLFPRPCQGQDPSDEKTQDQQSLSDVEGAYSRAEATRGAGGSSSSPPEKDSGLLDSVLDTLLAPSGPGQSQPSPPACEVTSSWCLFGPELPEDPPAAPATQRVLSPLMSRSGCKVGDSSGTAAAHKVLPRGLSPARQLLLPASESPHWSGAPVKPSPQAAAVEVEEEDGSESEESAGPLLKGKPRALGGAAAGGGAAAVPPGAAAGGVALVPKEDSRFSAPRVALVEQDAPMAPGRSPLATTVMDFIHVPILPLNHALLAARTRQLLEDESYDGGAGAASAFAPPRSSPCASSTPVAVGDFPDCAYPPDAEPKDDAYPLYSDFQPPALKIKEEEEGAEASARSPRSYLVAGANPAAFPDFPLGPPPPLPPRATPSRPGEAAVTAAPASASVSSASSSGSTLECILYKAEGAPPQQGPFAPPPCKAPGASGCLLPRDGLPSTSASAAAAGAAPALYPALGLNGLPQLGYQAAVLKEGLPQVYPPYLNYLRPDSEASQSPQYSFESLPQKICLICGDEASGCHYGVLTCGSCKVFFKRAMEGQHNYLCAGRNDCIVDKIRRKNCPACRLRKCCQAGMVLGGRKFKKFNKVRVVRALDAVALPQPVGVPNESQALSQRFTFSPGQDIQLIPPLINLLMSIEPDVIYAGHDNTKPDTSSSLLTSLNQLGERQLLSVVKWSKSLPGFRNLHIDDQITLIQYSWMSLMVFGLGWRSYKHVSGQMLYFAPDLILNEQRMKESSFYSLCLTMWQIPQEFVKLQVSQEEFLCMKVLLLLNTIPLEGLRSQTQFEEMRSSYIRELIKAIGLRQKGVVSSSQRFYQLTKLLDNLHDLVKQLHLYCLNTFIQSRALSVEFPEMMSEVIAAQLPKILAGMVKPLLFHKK
# Method in brief: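 After 6 hr plating at 37C in 2% stripped-serum medium, PR-UAS-bla HEK293T cells got compounds, then 1 nM R5020. Sixteen hours later, LiveBLAzer substrate was applied for 2 hr at room temperature and fluorescence was recorded.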
# [10] = target: Progesterone receptor (Homo sapiens) (UniProt P06401); assay: qHTS assay to identify small molecule agonists of the progesterone receptor (PR) signaling pathway (AID 1346784; calls by dose curve; also: nearly all actives have a fitted effect of over 30% in size)
# Method in brief: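 The screen uses PR-UAS-bla HEK 293T cells in charcoal-stripped serum (2%). Compounds are applied for 16 hr at 37C after a 6 hr pre-incubation, and reporter activity is detected with a FRET beta-lactamase substrate after 2 hr at room temperature.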
SMILES,Potency [1],Potency [2],Potency [3],Potency [4],Potency [5],Potency [6],Potency [7],Potency [8],Potency [9],Potency [10]
CC(=O)OCC(C)OC(C)=O (configuration not stated),inactive,inactive,inactive,inactive,inactive,inactive,inactive,inactive,,
Cc1cc(N)c(S(=O)(=O)O)cc1Cl,inactive,inactive,inactive,inactive,inactive,inactive,inactive,inactive,,
CCCC(c1cc(C(C)(C)C)c(O)cc1C)c1cc(C(C)(C)C)c(O)cc1C,61.9 µM (active),22 µM (active),,24.8 µM (active),24.8 µM (active),,inactive,inactive,,
N/C(=N\N=C\c1ccc(Cl)cc1)N/N=C/c1ccc(Cl)cc1,inactive,29.8 µM (active),,inactive,,inactive,inactive,inactive,,
OCCN1CCN(CC/C=C2/c3ccccc3Sc3ccc(C(F)(F)F)cc32)CC1,inactive,23.7 µM (active),,inactive,,,inactive,inactive,,
Cc1cc(C2CCCCC2)n(O)c(=O)c1,,inactive,inactive,inactive,inactive,,,,3.35 µM (active),
CCCCCOC(=O)CCCC,inactive,,inactive,,inactive,inactive,inactive,inactive,,
CCCCCCCC[N+](CCCCCCCC)(CCCCCCCC)CCCCCCCC,12.2 µM (active),30.6 µM (active),,48.9 µM (active),43.6 µM (active),,inactive,inactive,,
C[n+]1ccn(Cc2ccccc2)c1,,,,inactive,inactive,,inactive,inactive,,inactive
CCC1=C[C@@H]2CN(C1)Cc1c([nH]c3ccccc13)[C@@](C(=O)OC)(c1cc3c(cc1OC)N(C)[C@H]1[C@@](O)(C(=O)OC)[C@H](OC(C)=O)[C@]4(CC)C=CCN5CC[C@]31[C@@H]54)C2,,,,inactive,inactive,inactive,inactive,inactive,0.944 µM (active),inactive
CNc1ccc(O)cc1,61 µM (active),,,,,,inactive,inactive,,
OC1(c2ccc(Cl)c(C(F)(F)F)c2)CCN(CCCC(c2ccc(F)cc2)c2ccc(F)cc2)CC1,33.5 µM (active),,,19 µM (active),19 µM (active),,inactive,inactive,,
CCCCC(CC)COC(=O)c1ccccc1C(=O)O (configuration not stated),inactive,inactive,,inactive,inactive,,,inactive,,
Cc1[nH]nc2c1N=C(c1ccccc1Cl)c1cc([N+](=O)[O-])ccc1N2,27.3 µM (active),,,,4.36 µM (active),,,,,
O=C(Nc1cccc(Cl)c1)OCC#CCCl,61.1 µM (active),54.5 µM (active),,inactive,inactive,,inactive,inactive,,
Cc1oc(-c2ccccc2)nc1CCC(=O)c1ccc(CC2SC(=O)NC2=O)cc1 (configuration not stated),,,,inactive,inactive,,inactive,inactive,,inactive
CC(C)CCCCCCCCCCCCCCC(=O)O,,inactive,,inactive,inactive,,inactive,inactive,inactive,inactive
CCCCC(CC)CN=C(N)NC(N)=NCCCCCCN=C(N)NC(N)=NCC(CC)CCCC (configuration not stated),23.7 µM (active),,,19 µM (active),23.9 µM (active),,inactive,inactive,,
CC[C@H]1O[C@]2(CC[C@@H]1C)C[C@@H]1C[C@@H](C/C=C(\C)C[C@@H](C)/C=C/C=C3\CO[C@@H]4[C@H](O)C(C)=C[C@@H](C(=O)O1)[C@]34O)O2,68 µM (active),68 µM (active),,54.5 µM (active),54.5 µM (active),,inactive,inactive,,
CC(C)n1nc(-c2cc3cc(O)ccc3[nH]2)c2c(N)ncnc21,,inactive,inactive,inactive,inactive,,inactive,inactive,,inactive
Clc1ccc2n[nH]nc2c1,inactive,,,inactive,inactive,,inactive,inactive,,
CCCCC(CC)COP(=O)(O)OCC(CC)CCCC (configuration not stated),inactive,,,inactive,inactive,inactive,inactive,inactive,,
O=c1cc(-c2ccc(O)cc2)oc2cc(O)cc(O)c12,inactive and 48.6 µM (active),,,inactive,inactive,,inactive,inactive,,
O=C1c2ccccc2Cc2ccccc21,,inactive,inactive,inactive,inactive,,inactive,inactive,,inactive
Cc1ccc(-n2nc(C(C)(C)C)cc2NC(=O)Nc2ccc(OCCN3CCOCC3)c3ccccc23)cc1,,inactive,,inactive,inactive,,inactive,inactive,,inactive
